Data: PubChem BioAssay (NCATS)
Several values for one entry are separate records, joined by “and”; a condition that tells them apart may be missing. Equal entries are not always repeated. Results filed as inconclusive are left out. A number with no mark means an inactive call. Activity calls are given as the source filed them. The call rests on the fitted dose curve; in most records, active means well fitted cell-killing curve with a large enough effect; inconclusive means small, poorly fitted or top-dose-only effect; inactive means flat fitted curve, though single readings scatter. Where a SMILES comes first, the peptide text is derived from it.

Experiment: Cellular viability qHTS for adrenocortical cancer (ACC) cell line SW-13 (AID 1963989); further: nearly all actives have a fitted effect of over 65% in size;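 on activity (max response): cells grown in serum-free medium with ITS supplement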
Settings: SW-13 ACC cells viability, CellTiter-Glo, 48 h; activity (max response): stronger effect = lower value
Source text: PI: Naris Nilubol, MD Surgical Oncology Program, National Cancer Institute (NCI) National Institute of Health (NIH), Bethesda, Maryland Adrenocortical cancer (ACC) is a rare malignancy with poor survival outcomes and few treatment options. Currently, mitotane is the only FDA-approved therapy for ACC. Although adjuvant radiation therapy is rarely utilized, it has the potential to improve survival in select cases. Through a quantitative high-throughput drug screen (qHTS), we identified auranofin (AF), a thioredoxin reductase (TXNRD) inhibitor, as a promising candidate drug. This study aims to evaluate whether AF can enhance the efficacy of radiation therapy in the treatment of ACC. Two human ACC cell lines, SW-13 and NCI-H295R, were screened using the National Center for Advancing Translational Sciences (NCATS) Pharmaceutical Collection (NPC) and the Mechanism Interrogation PlatE (MIPE) library (~4,991 compounds). CellTiter-Glo (Cat # G7570, Promega, Madison, WI) was utilized to measure cell viability. Described herein are the results of the corresponding viability assay.
PROTOCOL TABLE (as described by Inglese J, Shamu CE and Guy RK. 2007) SEQUENCE No. (e.g., 1, 2, 3, etc.); […] (e.g., Cells, Incubation, Reagent, etc.); VALUE; DESCRIPTION. 1; Cells; 5 uL; white, solid-bottom, 1536-well tissue-culture treated plates. 2; Time; overnight culture at 37C with 5% CO2. 3; Compounds and control; 23 nL; Kalypsis pin tool (Wako USA) equipped with a 1536-well pin head to transfer to the assay plates. 4; Time; 48 hours; 37C with 5% CO2. 5; Reagent; 4 uL; CellTiter-Glo luminescent substrate mix. 6; Time; 20 min at room temperature. 7; Detection; Luminescence; ViewLux plate reader NOTES (numbers refer to Sequence numbers above) 1. SW13 cells were harvested from a T175 flask and resuspended in ITS-supplemented DMEM serum-free medium at a concentration of 300 000 cells/mL. Then 5 uL of resuspended cells were dispensed into each well of white, solid-bottom, 1536-well tissue-culture-treated plates using a multidrop combi dispenser. The plates were covered with stainless steel gasket lids. 2-3. The plates were cultured overnight at 37C with 5% CO2. Twenty-three nL of compounds (eight selected concentrations from the NPC / MIPE) or positive control (10 mM stock of bortezomib) in DMSO was transferred to each well of the assay plate using a pin tool (Kalypsys, San Diego, CA, USA). The final concentration of the compounds in the 5 uL assay volume ranged from 0.5 nM to 46 uM. 4-6. After 48 hours of incubation at 37C and 5% CO2, 4 uL of CellTilter-Glo luminescent substrate mix (Promega, Madison, WI, USA) was added to each well. Then the plates were incubated for 20 minutes at room temperature. 7. After incubation, luminescence was measured using a ViewLux plate reader (PerkinElmer, Waltham, MA, USA) with a clear filter was used to measure the number of metabolically competent cells. To determine compound activity in the qHTS assay, the titration-response data for each sample was plotted and modeled by a four-parameter logistic fit yielding IC50 and efficacy (maximal response) values. […] REFERENCES: Inglese J, Shamu CE and Guy RK, Reporting data from high throughput screening of small molecule libraries, Nature Chemical Biology, 2007, 3(8): 438-441. doi.org/10.1038/nchembio0807-438.
On the % scale 0 is the no-effect control and ±100 the full control effect.

| Structure (SMILES) | activity (max response) | Potency |
| --- | --- | --- |
| CN(C)c1ccc(O)c2c1C[C@H]1C[C@H]3[C@H](N(C)C)C(=O)C(C(N)=O)=C(O)[C@@]3(O)C(=O)C1=C2O | -4.3% and 1.01% | – |
| N#Cc1cc(NC(=O)Nc2nnc(-c3ccncc3)s2)ccc1-c1cn[nH]c1 | 13.8% | – |
| O=C1N(c2ccccc2)c2ccccc2C1(Cc1ccncc1)Cc1ccncc1 | -5.03% and 7.18% | – |
| COC(=O)[C@H]1[C@H]2C[C@@H]3c4[nH]c5cc(OC)ccc5c4CCN3C[C@H]2C[C@@H](OC(=O)COc2ccc(OC)cc2)[C@@H]1OC | -9.25% | – |
| O=C(OCc1ccccc1)c1ccccc1 | -7.64% | – |
| CCOc1cc(NC(C)=O)ccc1C(=O)OC | 1.95% | – |
| COc1cc(OC)c(C(=O)CCCN2CCCC2)c(OC)c1 | 9.88% and 2.45% | – |
| O=C(c1cc(O)c(O)c(O)c1)c1ccc(O)c(O)c1O | 4.03% | – |
| O=S(=O)(O)c1ccc2cc(N=Nc3cc(S(=O)(=O)O)c4cccnc4c3O)ccc2c1 | -15.7% | – |
| CCCCCC(C)N (stereo not given) | 17.9% | – |
| COc1cc2nc(N(C)CCCNC(=O)C3CCCO3)nc(N)c2cc1OC (stereo not given) | -10.5% | – |
| NC(=O)c1ccccc1Nc1ccnc(Nc2cccc(O)c2)n1 | – | 17.8 µM (active) |
| CN1C(CSCC(F)(F)F)Nc2cc(Cl)c(S(N)(=O)=O)cc2S1(=O)=O (stereo not given) | -6.86% | – |
| C[C@@]12CCC[C@H]1[C@@H]1CC[C@H]3C[C@@H](O)CC[C@]3(C)[C@H]1CC2 | -0.85% | – |
| COc1cc(C(C)C)c(Oc2cnc(NC(CO)CO)nc2N)cc1I | -4% | – |
| CC(C)(C)C(=O)NCCCC(=O)O | 7.9% | – |
| COc1cc(N2CCC(N(C)C)CC2)ccc1Nc1ncc(Cl)c(Nc2ccccc2P(C)(C)=O)n1 | – | 2 µM (active) |
| CC(=O)SCC(CC(=O)c1ccc(C)cc1)C(=O)O (stereo not given) | 11.5% | – |
| CCOCC(O)COc1ccc(NC(=O)CC[S+](C)C)cc1 (stereo not given) | 1.78% and -20% | – |
| Cc1ncc([N+](=O)[O-])n1CC(O)CCl (stereo not given) | -4.94% | – |

| Structure (SMILES) | activity (max response) | Potency |
| --- | --- | --- |
| CC[C@H](CC#N)OC(=O)N[C@@H](C)c1cccc(NC(=O)Nc2ccc(-c3cnco3)c(OC)c2)c1 | – | 28.2 µM (active) |
| CCC(C)(C)C(=O)O[C@H]1C[C@@H](C)C=C2C=C[C@H](C)[C@H](CC[C@@H]3C[C@@H](O)CC(=O)O3)[C@H]21 | -9.24% and -17.2% | – |
| CC(=O)N[C@@H](CO)C(=O)N[C@@H](CC(=O)O)C(=O)N[C@@H](CCCCN)C(=O)N1CCC[C@H]1C(=O)O (Ac-SDKP-OH) | 0.638% | – |
| NC(N)=NN=C(/C=C/c1ccc([N+](=O)[O-])o1)/C=C/c1ccc([N+](=O)[O-])o1 | – | 2.59 µM (active) |
| O=C1OC(COc2ccccc2[N+](=O)[O-])CC1Cc1ccccc1 (stereo not given) | -13.4% | – |
| C[C@H](NC(=O)c1c(N)nn2cccnc12)c1cc2cccc(C#Cc3cnn(C)c3)c2c(=O)n1-c1ccccc1 | -17.5% | – |
| CN1C(C(=O)Nc2ccccn2)=C(O)c2sccc2S1(=O)=O | 0.0862% and -19.6% | – |
| CC(C)(C)NC[C@H](O)COc1cccc2c1CCCC2=O | -13.3% | – |
| Cc1cc(O)cc2c1[C@]1(C)CC[C@H]3C(C)(C)CCC[C@]3(C)[C@H]1C2 | -14% | – |
| Cc1onc(-c2c(Cl)cccc2Cl)c1C(=O)N[C@@H]1C(=O)N2[C@@H]1SC(C)(C)[C@@H]2C(=O)O | 1.28% | – |
| Oc1cc(O)cc(/C=C/c2ccc(O)c(O)c2)c1 | -23.2% | – |
| O=C(O)C1(C(=O)O)CCC1.[NH2-].[NH2-].[Pt+2] | 10.4% | – |
| CC[N+](CC)(CC)CCOc1cccc(OCC[N+](CC)(CC)CC)c1OCC[N+](CC)(CC)CC | 11.3% and -11.4% | – |
| CC(=O)Nc1nnc(S(N)(=O)=O)s1 | 5.04% | – |
| C[C@H]1O[C@@H](O[C@H]2[C@@H](O)C[C@H](O[C@H]3[C@@H](O)C[C@H](O[C@H]4CC[C@@]5(C)[C@H](CC[C@@H]6[C@@H]5C[C@@H](O)[C@]5(C)[C@@H](C7=CC(=O)OC7)CC[C@]65O)C4)O[C@@H]3C)O[C@@H]2C)C[C@H](O)[C@@H]1O | – | 0.0708 µM (active) |
| Cn1c(=O)c(-c2c(Cl)cccc2Cl)cc2cnc(Nc3cccc(C(=O)O)c3)nc21 | -0.886% | – |
| Nc1ccn([C@@H]2O[C@H](CO)[C@@H](O)[C@H]2O)c(=O)n1 | 10.2% | – |
| CC1(C)S[C@@H]2[C@H](N=CN3CCCCCC3)C(=O)N2[C@H]1C(=O)O | 3.39% | – |
| CCN(CC)CCNC(=O)c1ccc(NC(C)=O)cc1 | -7.72% | – |
| OC[C@H]1O[C@H](O[C@]2(CCl)O[C@H](CCl)[C@@H](O)[C@@H]2O)[C@H](O)[C@@H](O)[C@H]1Cl | -4.41% | – |
